Data as given in paper PMC3218832.

Legend:
Assay in all cases: protein binding microarray; high values mean tight binding
Conditions in all cases: dsDNA, one strand shown
RELARELA (p65 homodimer) = RELARELA (p65 homodimer) (Homo sapiens, UniProt Q04206 1-307)
p50p50 homodimer = p50p50 homodimer (Homo sapiens, UniProt P19838 7-356)
p52p52 homodimer = target: T1, p52p52 homodimer (Homo sapiens, UniProt Q00653 4-332)
T1 sequence: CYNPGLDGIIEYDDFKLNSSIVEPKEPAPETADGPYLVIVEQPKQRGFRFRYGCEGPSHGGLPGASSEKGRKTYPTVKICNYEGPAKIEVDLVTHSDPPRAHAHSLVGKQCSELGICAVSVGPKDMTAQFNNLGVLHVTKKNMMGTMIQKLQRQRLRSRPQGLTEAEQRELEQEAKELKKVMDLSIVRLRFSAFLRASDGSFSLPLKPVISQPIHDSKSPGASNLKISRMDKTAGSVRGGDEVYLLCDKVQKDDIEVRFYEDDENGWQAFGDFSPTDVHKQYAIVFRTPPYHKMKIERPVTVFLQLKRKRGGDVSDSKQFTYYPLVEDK

[1] = target: RELA (p65) subunit of heterodimer;p50 subunit (Homo sapiens;Homo sapiens, UniProt Q04206;P19838 1-307;7-356)
[2] = target: RELA (p65) subunit of heterodimer;p52 subunit (Homo sapiens;Homo sapiens, UniProt Q04206;Q00653 1-307;4-332)
RELB subunit;p50 subunit = RELB subunit;p50 subunit (Homo sapiens;Homo sapiens, UniProt Q01201;P19838 120-401;7-356)
RELB subunit;p52 subunit = target: T2, RELB subunit;p52 subunit (Homo sapiens;Homo sapiens, UniProt Q01201;Q00653 120-401;4-332)
T2 sequence 1: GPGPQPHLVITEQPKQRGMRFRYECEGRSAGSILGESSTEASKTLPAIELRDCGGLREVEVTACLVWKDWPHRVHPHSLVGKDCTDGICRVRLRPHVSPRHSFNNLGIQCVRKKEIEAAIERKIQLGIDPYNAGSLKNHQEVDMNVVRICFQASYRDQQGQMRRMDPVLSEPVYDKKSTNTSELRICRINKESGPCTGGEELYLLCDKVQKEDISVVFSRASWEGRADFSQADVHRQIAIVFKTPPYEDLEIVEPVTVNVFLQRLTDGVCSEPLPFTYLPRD
T2 sequence 2: T1 sequence

[3] = target: C-Rel subunit;p50 subunit (Homo sapiens;Homo sapiens, UniProt Q04864;P19838 1-285;7-356)
[4] = target: T3, C-Rel subunit;p52 subunit (Homo sapiens;Homo sapiens, UniProt Q04864;Q00653 1-285;4-332)
T3 sequence 1: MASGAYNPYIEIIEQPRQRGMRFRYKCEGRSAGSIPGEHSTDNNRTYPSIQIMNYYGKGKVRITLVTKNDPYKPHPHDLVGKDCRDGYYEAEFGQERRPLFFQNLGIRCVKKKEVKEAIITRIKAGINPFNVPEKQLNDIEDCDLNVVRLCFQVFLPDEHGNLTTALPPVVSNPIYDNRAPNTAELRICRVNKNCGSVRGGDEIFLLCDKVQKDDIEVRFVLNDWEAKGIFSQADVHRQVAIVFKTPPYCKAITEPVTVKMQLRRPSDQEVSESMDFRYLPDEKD
T3 sequence 2: T1 sequence

p50p50 homodimer, sequence (P19838 7-356): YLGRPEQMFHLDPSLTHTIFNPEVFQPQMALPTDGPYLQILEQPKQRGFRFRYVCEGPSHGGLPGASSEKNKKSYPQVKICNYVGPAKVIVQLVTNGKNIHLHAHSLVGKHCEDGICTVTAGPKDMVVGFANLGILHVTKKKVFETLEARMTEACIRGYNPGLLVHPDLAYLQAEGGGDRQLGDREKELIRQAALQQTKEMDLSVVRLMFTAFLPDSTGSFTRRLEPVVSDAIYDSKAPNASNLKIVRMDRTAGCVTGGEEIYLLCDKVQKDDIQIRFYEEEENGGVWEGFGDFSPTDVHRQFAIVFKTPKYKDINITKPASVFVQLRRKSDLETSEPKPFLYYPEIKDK
RELA (p65) subunit of heterodimer;p50 subunit, sequence (Q04206 1-307, chain 1 of 2): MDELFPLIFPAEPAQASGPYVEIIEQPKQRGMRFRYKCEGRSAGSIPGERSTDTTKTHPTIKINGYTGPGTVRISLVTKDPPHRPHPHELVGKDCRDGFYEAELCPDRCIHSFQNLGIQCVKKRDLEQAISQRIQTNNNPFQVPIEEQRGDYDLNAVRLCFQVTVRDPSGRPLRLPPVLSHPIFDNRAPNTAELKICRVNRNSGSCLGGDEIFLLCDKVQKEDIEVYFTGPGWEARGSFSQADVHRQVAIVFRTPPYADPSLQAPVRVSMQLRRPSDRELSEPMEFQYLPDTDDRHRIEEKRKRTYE
RELA (p65) subunit of heterodimer;p50 subunit, sequence (P19838 7-356, chain 2 of 2): as the sequence (P19838 7-356) above
RELARELA (p65 homodimer), sequence (Q04206 1-307): as the sequence (Q04206 1-307, chain 1 of 2) above

| Sequence | binding signal (RELARELA (p65 homodimer)) [z-score] | binding signal (p50p50 homodimer) [z-score] | binding signal (p52p52 homodimer) [z-score] | binding signal [1] [z-score] | binding signal [2] [z-score] | binding signal (RELB subunit;p50 subunit) [z-score] | binding signal (RELB subunit;p52 subunit) [z-score] | binding signal [3] [z-score] | binding signal [4] [z-score] |
| --- | --- | --- | --- | --- | --- | --- | --- | --- | --- |
| GAGAGTTCCCC | 1.61 | 1.06 | 1.71 | 1.77 | 1.55 | 1.7 | 1.62 | 1.21 | 1.67 |
| GAGAATTCCCT | 1.81 | 1.39 | 2.1 | 1.68 | 1.6 | 1.65 | 1.74 | 1.43 | 1.33 |
| AGAGATCCCCC | -0.101 | 1.31 | 1.28 | 2.02 | 1.56 | 1.82 | 1.98 | 1.37 | 1.47 |
| GAATACATCCT | -0.313 | -0.946 | -0.677 | -0.816 | -0.805 | -0.977 | -0.824 | -1.36 | -0.87 |
| AAGAAAGCCCT | -0.308 | -0.8 | -0.426 | -0.68 | -0.581 | -0.838 | -0.728 | -0.563 | -0.671 |
| GAAGTTATCCC | -0.0836 | -0.295 | -0.152 | -0.31 | -0.235 | -0.113 | -0.152 | -0.126 | -0.251 |
| AAGTGGGCCCT | -0.584 | -0.904 | -0.603 | -0.886 | -0.714 | -0.762 | -0.527 | -1.25 | -0.634 |
| CGGATCTTCCT | 0.45 | -1.67 | -0.691 | -0.69 | -0.836 | -1.21 | -0.889 | -0.859 | -0.666 |
| CAGGTCATCCT | -0.599 | -1.84 | -0.537 | -1.21 | -1.08 | -1.24 | -0.916 | -1.52 | -1.02 |
| AGAAACGTCCT | -0.192 | -1.17 | -0.534 | -0.997 | -0.794 | -0.947 | -0.798 | -1.13 | -0.812 |
| CGGTTCATCCT | -0.997 | -1.12 | -0.513 | -0.88 | -0.9 | -0.96 | -0.765 | -1.41 | -1.01 |
| AGGAAGCCCCC | 0.317 | 1.14 | 1.3 | 1.61 | 1.31 | 1.03 | 1.07 | 1.09 | 1.7 |
| CGGGAGCTCCC | 0.73 | 0.136 | 0.135 | 0.408 | 0.0305 | 0.0766 | -0.106 | -0.102 | 0.192 |
| CGAGTTTCCCT | 1.14 | 1.12 | 1.17 | 1.16 | 1.16 | 1.04 | 1.42 | 1.07 | 0.975 |
| AGAATAATCCT | -0.568 | -1.24 | -0.591 | -0.939 | -0.846 | -0.98 | -0.603 | -0.925 | -0.909 |
| AAGGTAGCCCC | -0.468 | 0.424 | 0.109 | -0.162 | 0 | 0.152 | 0.184 | 0.249 | 0.217 |
| CAGGGCTCCCT | -0.815 | -0.631 | -0.475 | -0.698 | -0.717 | -0.43 | -0.477 | -0.901 | -0.708 |
| AGATATTCCCC | 1.8 | 1.31 | 2.2 | 2.03 | 1.99 | 1.8 | 1.96 | 1.64 | 1.71 |
| CGGTTCCCCCC | 0.357 | 1.52 | 1.57 | 2.24 | 1.89 | 2.3 | 2.23 | 1.85 | 1.73 |
| GGAGTCTCCCC | 1.17 | 0.531 | 0.409 | 1.27 | 0.997 | 0.547 | 0.514 | 0.822 | 0.954 |
| GAAAGTGCCCC | 0.518 | 0.277 | 0.105 | 0.655 | 0.365 | 0.443 | 0.479 | 0.607 | 0.511 |
| CGATTTCCCCT | 1.73 | 1.66 | 2.21 | 2.26 | 1.96 | 2.39 | 2.23 | 1.83 | 1.81 |
| GAAAAAACCCC | 2.27 | 1.19 | 2.74 | 1.93 | 2.2 | 2.14 | 2.12 | 1.45 | 2.18 |
| AGGAGTGTCCC | 1.3 | 0.0859 | 0.362 | 0.736 | 0.372 | 0.333 | 0.321 | 0.586 | 0.486 |
| CAATTATCCCC | 0.4 | 1.12 | 1.04 | 1.31 | 1.12 | 1.3 | 1.33 | 1.2 | 0.884 |
| GGAGTCCTCCC | -0.114 | -0.916 | -0.266 | -0.571 | -0.463 | -0.55 | -0.535 | -0.207 | -0.576 |
| GAGTATCCCCT | 0.0376 | 1.26 | 1.26 | 1.29 | 1.26 | 1.28 | 1.35 | 0.928 | 0.943 |
| CAAGATCTCCT | -0.508 | -1.36 | -0.744 | -1.11 | -1.02 | -1.04 | -1.06 | -1.49 | -1.01 |
| GAGAGTATCCC | -0.187 | -0.91 | -0.43 | -0.602 | -0.673 | -0.546 | -0.687 | -0.656 | -0.641 |
| GAATGTTTCCC | 2.03 | 0.423 | 0.332 | 1.09 | 0.797 | 0.422 | 0.655 | 1.2 | 0.614 |
